Common to all, as to experiment: growth (OD600 after 10 h); higher = more growth (less inhibition)
For assay [1], the system named is E. coli TESEC Alr+ wild-type control. Conditions: compound 0.1 mM; raw OD600 reference: median of DMSO wells 0.241, cell-free background 0.041. The protocol: (§1)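 TESEC Mtb Alr E. coli, or the Alr+ wild-type control, in 384-well plates with Prestwick library compounds at 0.1 mM and 1% DMSO, across arabinose induction levels of 1E3 to 1E7 nM. Growth is read as OD600 after 10 h at 37 °C in triplicate biological replicates.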

The test system of assay [2] is E. coli TESEC Mtb Alr. The conditions noted are these: compound 0.1 mM. The protocol: as §1
A further assay relates to E. coli TESEC Mtb Asd. The conditions noted are these: compound 0.1 mM. How it is done:
(§2)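 TESEC E. coli strains in which the native enzyme is deleted and replaced by arabinose-inducible Mtb Asd, DapB, CysH or TrpD, each grown in its selective medium. Strains were screened against the Prestwick library at 0.1 mM and 1% DMSO in 384-well format at low and high arabinose induction. Growth is read as OD600 after 10 h in triplicate.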

The next assay deals with E. coli TESEC Mtb DapB. The conditions noted are these: compound 0.1 mM. The protocol:
as §2

For assay [3], the system named is E. coli TESEC Alr+ wild-type control. The conditions noted are these: compound 0.1 mM; raw OD600 reference: median of DMSO wells 0.49, cell-free background 0.052. The protocol: (§3)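 TESEC Mtb Alr E. coli (ΔaraC ΔtolC ΔentC Δalr ΔdadX, arabinose-inducible Mtb Alr) or the Alr+ wild-type control strain, grown in defined M9-fructose medium without D-alanine in 96-well plates with Prestwick library compounds at 0.1 mM and 1% DMSO. Low Alr induction is 0.1 µM arabinose and high induction is 10 mM arabinose.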

Assay [4] has as its system E. coli TESEC Mtb Alr. The conditions noted are these: compound 0.1 mM. How it is done: as §3
The source holds these as a separate data set.

[5] abbreviates: arabinose 1000 nM, raw OD600 reference: median of DMSO wells 0.294, cell-free background 0.041.
Where [6] appears, read: arabinose 10000 nM, raw OD600 reference: median of DMSO wells 0.264, cell-free background 0.041.
The mark [7] stands for this setting: arabinose 100000 nM, raw OD600 reference: median of DMSO wells 0.201, cell-free background 0.041.
Where [8] appears, read: arabinose 1000000 nM, raw OD600 reference: median of DMSO wells 0.193, cell-free background 0.041.
The mark [9] stands for this setting: arabinose 10000000 nM, raw OD600 reference: median of DMSO wells 0.146, cell-free background 0.041.
Where [10] appears, read: arabinose induction (level): High, raw OD600 reference: median of DMSO wells 0.331, cell-free background 0.041.
Where [11] appears, read: arabinose induction (level): Low, raw OD600 reference: median of DMSO wells 0.417, cell-free background 0.041.
Where [12] appears, read: arabinose induction (level): High, raw OD600 reference: median of DMSO wells […], cell-free background 0.041.
Setting [13] is: arabinose induction (level): Low, raw OD600 reference: median of DMSO wells 0.227, cell-free background 0.041.
Where [14] appears, read: arabinose 100 nM, raw OD600 reference: median of DMSO wells 0.413, cell-free background 0.052.
Setting [15] is: arabinose 10000000 nM, raw OD600 reference: median of DMSO wells […], cell-free background 0.052.

Structures can show the parent of a compound that is named as a salt. ± gives the standard deviation of the averaged measurements.

As to `OCc1cc(C(O)CNCCCCCCOCCCCc2ccccc2)ccc1O` (stereo not drawn) [Salmeterol], the growth in assay [1] came to 0.166 ± 0.0032; with E. coli TESEC Mtb Alr [2] (setting [5]), 0.181 ± 0.012; in the assay on E. coli TESEC Mtb Alr [2] (setting [6]), 0.159 ± 0.0031; in the assay on E. coli TESEC Mtb Alr [2] (setting [7]) it was 0.171 ± 0.0065; with E. coli TESEC Mtb Alr [2] (setting [8]), 0.0641 ± 0.0012; in the assay on E. coli TESEC Mtb Alr [2] (setting [9]), 0.151 ± 0.0035. The growth is 0.176 ± 0.01 in the assay with E. coli TESEC Mtb Asd (setting [10]); 0.202 ± 0.049 with E. coli TESEC Mtb Asd (setting [11]); 0.208 ± 0.017 with E. coli TESEC Mtb DapB (setting [12]); 0.214 ± 0.017 with E. coli TESEC Mtb DapB (setting [13]); 0.399 ± 0.032 in assay [3]; 0.349 ± 0.0092 in the assay on E. coli TESEC Mtb Alr [4] (setting [14]). Further, the growth with E. coli TESEC Mtb Alr [4] (setting [15]) was 0.201 ± 0.033.
On to `O=C(c1ccc(OCCN2CCCCC2)cc1)c1c(-c2ccc(O)cc2)sc2cc(O)ccc12` [Raloxifene hydrochloride], for which the growth in assay [1] stood at 0.0456 ± 0.0048; in the assay on E. coli TESEC Mtb Alr [2] (setting [5]) it was 0.0454 ± 0.0038; in the assay on E. coli TESEC Mtb Alr [2] (setting [6]) it was 0.0428 ± 0.0024; in the assay with E. coli TESEC Mtb Alr [2] (setting [7]), 0.048 ± 0.0037; with E. coli TESEC Mtb Alr [2] (setting [8]) it was 0.0438 ± 0.002; with E. coli TESEC Mtb Alr [2] (setting [9]), 0.0448 ± 0.003. For the same compound, the growth in the assay with E. coli TESEC Mtb Asd (setting [10]) came to 0.062 ± 0.0013; in the assay with E. coli TESEC Mtb Asd (setting [11]) it was 0.0566 ± 0.0034; in the assay on E. coli TESEC Mtb DapB (setting [12]) it was 0.0658 ± 0.014; in the assay on E. coli TESEC Mtb DapB (setting [13]) it was 0.0509 ± 0.0031; in assay [3] it was 0.04917 ± 0.00038; with E. coli TESEC Mtb Alr [4] (setting [14]), 0.41 ± 0.007. For the same compound, the growth in the assay on E. coli TESEC Mtb Alr [4] (setting [15]) was determined as 0.0554 ± 0.0018.
`COc1cc2c(cc1OC)C(=O)C(CC1CCN(Cc3ccccc3)CC1)C2` (stereo not drawn) [Donepezil hydrochloride]: the growth in assay [1] was found to be 0.168 ± 0.0034; with E. coli TESEC Mtb Alr [2] (setting [5]) it was 0.251 ± 0.0063; with E. coli TESEC Mtb Alr [2] (setting [6]), 0.259 ± 0.0054; in the assay with E. coli TESEC Mtb Alr [2] (setting [7]) it was 0.158 ± 0.0035; in the assay on E. coli TESEC Mtb Alr [2] (setting [8]), 0.174 ± 0.013; with E. coli TESEC Mtb Alr [2] (setting [9]), 0.142 ± 0.0099. For the same compound, the growth in the assay on E. coli TESEC Mtb Asd (setting [10]) was found to be 0.234 ± 0.039; with E. coli TESEC Mtb Asd (setting [11]), 0.4033 ± 0.0016; in the assay with E. coli TESEC Mtb DapB (setting [12]) it was 0.167 ± 0.021; in the assay on E. coli TESEC Mtb DapB (setting [13]) it was 0.199 ± 0.039; in assay [3], 0.56 ± 0.055; in the assay with E. coli TESEC Mtb Alr [4] (setting [14]), 0.404 ± 0.011. The same compound gave a growth with E. coli TESEC Mtb Alr [4] (setting [15]) of 0.325 ± 0.0069.
As for `CCC1NC(=O)c2cc(S(N)(=O)=O)c(Cl)cc2N1` (stereo not drawn) [Quinethazone], the growth came out at 0.248 ± 0.0085 in assay [1]; 0.281 ± 0.0094 in the assay with E. coli TESEC Mtb Alr [2] (setting [5]); 0.266 ± 0.0054 with E. coli TESEC Mtb Alr [2] (setting [6]); 0.219 ± 0.0029 with E. coli TESEC Mtb Alr [2] (setting [7]); 0.199 ± 0.0047 in the assay with E. coli TESEC Mtb Alr [2] (setting [8]); 0.13 ± 0.0037 in the assay with E. coli TESEC Mtb Alr [2] (setting [9]). Also, the growth in the assay on E. coli TESEC Mtb Asd (setting [10]) is 0.419 ± 0.029; in the assay with E. coli TESEC Mtb Asd (setting [11]) it was 0.445 ± 0.051; with E. coli TESEC Mtb DapB (setting [12]), 0.212 ± 0.021; with E. coli TESEC Mtb DapB (setting [13]), 0.238 ± 0.047; in assay [3] it was 0.463 ± 0.013; with E. coli TESEC Mtb Alr [4] (setting [14]) it was 0.415 ± 0.006. This compound came in with a growth in the assay with E. coli TESEC Mtb Alr [4] (setting [15]) of 0.354 ± 0.022.
Regarding `Nc1ccc(S(=O)(=O)Nc2ncccn2)cc1` [Sulfadiazine], the growth in assay [1] was determined as 0.257 ± 0.0066; in the assay on E. coli TESEC Mtb Alr [2] (setting [5]), 0.288 ± 0.017; in the assay with E. coli TESEC Mtb Alr [2] (setting [6]), 0.241 ± 0.0079; in the assay with E. coli TESEC Mtb Alr [2] (setting [7]) it was 0.199 ± 0.036; with E. coli TESEC Mtb Alr [2] (setting [8]) it was 0.1549 ± 0.0004; with E. coli TESEC Mtb Alr [2] (setting [9]) it was 0.146 ± 0.0024. Moreover, the growth turned out to be 0.374 ± 0.043 with E. coli TESEC Mtb Asd (setting [10]); 0.414 ± 0.0071 with E. coli TESEC Mtb Asd (setting [11]); 0.184 ± 0.015 in the assay with E. coli TESEC Mtb DapB (setting [12]); 0.187 ± 0.023 in the assay with E. coli TESEC Mtb DapB (setting [13]); 0.464 ± 0.054 in assay [3]; 0.411 ± 0.011 with E. coli TESEC Mtb Alr [4] (setting [14]). This compound gave a growth in the assay on E. coli TESEC Mtb Alr [4] (setting [15]) of 0.312 ± 0.066.
For `C[C@H]1C[C@H]2[C@@H]3CCC4=CC(=O)C=C[C@]4(C)[C@@]3(F)[C@@H](O)C[C@]2(C)[C@@]1(O)C(=O)CO` [Betamethasone], the growth worked out at 0.184 ± 0.0078 in assay [1]; 0.231 ± 0.031 with E. coli TESEC Mtb Alr [2] (setting [5]); 0.256 ± 0.002 with E. coli TESEC Mtb Alr [2] (setting [6]); 0.154 ± 0.0079 with E. coli TESEC Mtb Alr [2] (setting [7]); 0.134 ± 0.0038 in the assay on E. coli TESEC Mtb Alr [2] (setting [8]); 0.131 ± 0.0027 in the assay on E. coli TESEC Mtb Alr [2] (setting [9]). Also, the growth in the assay on E. coli TESEC Mtb Asd (setting [10]) was 0.273 ± 0.096; in the assay with E. coli TESEC Mtb Asd (setting [11]) it was 0.36 ± 0.054; in the assay on E. coli TESEC Mtb DapB (setting [12]), 0.198 ± 0.033; in the assay on E. coli TESEC Mtb DapB (setting [13]), 0.211 ± 0.064; in assay [3], 0.552 ± 0.02; with E. coli TESEC Mtb Alr [4] (setting [14]) it was 0.406 ± 0.0084. For the same compound, in the assay on E. coli TESEC Mtb Alr [4] (setting [15]), the growth was determined as 0.257 ± 0.0044.

The record behind these values is the supplement of paper PMC9262897, “Low-cost anti-mycobacterial drug discovery using engineered E. coli” (Nature Communications, 2022).
